# Where “and” joins values, the source holds several entries; their conditions need not be identical. Equal values may be shown once. Calls of active or inactive are those of the source. A call without a number means that no potency is given here. Unless noted, calls follow the shape of the dose curve; as a rule, active = well fitted curve in the direction sought with a large enough effect in the repeat runs; inconclusive = weak or mixed curves; inactive = no such curve, though single readings can be large; an effect the other way counts as inactive or inconclusive.
# Tests used:
# [1] = qHTS assay for small molecule agonists of the p53 signaling pathway (AID 651631; calls by dose curve; also: nearly all actives have a fitted effect of over 15% in size; also: potency is read from the fitted curve at half-maximal effect)
# Method in brief: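 Quantitative high-throughput format: 4,000 p53RE-bla HCT-116 cells/well, 5 h pre-incubation, 16 h compound exposure at 37 °C, 2 h room-temperature substrate step, fluorescence intensity measured.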
# [2] = qHTS assay for small molecule agonists of the p53 signaling pathway - cell viability (AID 651633; calls by dose curve; also: nearly all actives have a fitted effect of over 30% in size; also: potency is read from the fitted curve at half-maximal effect)
# Method in brief: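 Viability counter-read: CellTiter-Glo luminescence (30 min, room temperature) in the same p53RE-bla plates. These plates had been exposed to compounds for 16 h at 37 C.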
# [3] = qHTS assay for small molecules that induce genotoxicity in human embryonic kidney cells expressing luciferase-tagged ATAD5 - cell viability (AID 651634; calls by dose curve; also: nearly all actives have a fitted effect of over 25% in size; also: potency is read from the fitted curve at half-maximal effect)
# Method in brief: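 After 15.5 hr incubation with compound at 37C, 5% CO2, HEK293T ATAD5-luciferase cells received CellTiter-Fluor reagent; fluorescence intensity was quantified following 30 min at 37C.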
# [4] = qHTS assay for small molecule disruptors of the mitochondrial membrane potential - cell viability (AID 720634; calls by dose curve;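 also: human HepG2 liver cancer cells; series mostly up to about 83 µM; nearly all actives have a fitted effect of over 20% in size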)
# Method in brief: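 ATP-based luminescent viability readout (CellTiter-Glo, 30 min, room temperature) in HepG2 cells multiplexed with the m-MPI membrane potential dye; compound exposure lasted 1 hr at 37 C.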
# [5] = qHTS assay for small molecule disruptors of the mitochondrial membrane potential (AID 720635); also: potency is read from the fitted curve at half-maximal effect
# Method in brief: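 Mitochondrial membrane potential tracked with Mito-MPS dye, red aggregates (ex 540/em 590 nm) against green monomers (ex 490/em 535 nm). Compound treatment 1 hr at 37C, dye 30 min in HepG2.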
# [6] = qHTS assay to test for compound auto fluorescence at 590 nm (red) in HepG2 cells (AID 720674)
# Method in brief: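 1 hr compound incubation on HepG2 cells, 37 C, 5% CO2; plate read ex 540 nm / em 590 nm; intensities reported as Rose Bengal sodium equivalents.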
# [7] = qHTS assay to test for compound auto fluorescence at 535 nm (green) in HepG2 cells (AID 720675)
# [8] = qHTS assay to test for compound auto fluorescence at 460 nm (blue) in HEK293 cells (AID 720678)
# Method in brief: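 Blue read-out at excitation 405 nm and emission 460 nm follows overnight compound exposure of HEK293 cells at 37C in 5% CO2. Activity is given as auto fluorescence equivalency to triamterene.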
# [9] = qHTS assay to test for compound auto fluorescence at 535 nm (green) in HEK293 cells (AID 720680)
# [10] = qHTS assay to test for compound auto fluorescence at 460 nm (blue) in HEK293 cell free culture (AID 720681); also: potency is read from the fitted curve at half-maximal effect
# Method in brief: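 Blue fluorescence (Ex 405/Em 460 nm, triamterene-equivalent) was read immediately after pin transfer of compound or DMSO into medium (DMEM, 10% FBS) without cells.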
# [11] = qHTS assay to test for compound auto fluorescence at 535 nm (green) in HEK293 cell free culture (AID 720682)
# Method in brief: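 Measurement is a direct plate read of green fluorescence (485 nm in, 535 nm out) after compound addition to serum-supplemented DMEM lacking cells, with fluorescein used to express intensities.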
# [12] = qHTS assay to test for compound auto fluorescence at 590 nm (red) in HEK293 cell free culture (AID 720683)
# Method in brief: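 Red-channel autofluorescence of compounds in culture medium (DMEM, 10% FBS), no cells, measured at 540/590 nm. Rose Bengal sodium is the reference fluorophore for equivalence.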
# [13] = qHTS assay to test for compound auto fluorescence at 590 nm (red) in HepG2 cell free culture (AID 720684)
# Method in brief: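 No cells present: MEM + 10% FBS only. Compound pinned in, red label read (540/590 nm). Activity = fluorescence equivalent to Rose Bengal sodium.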
# [14] = qHTS assay to test for compound auto fluorescence at 460 nm (blue) in HepG2 cell free culture (AID 720685); also: potency is read from the fitted curve at half-maximal effect
# Method in brief: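 Cell-free plates of MEM plus 10% FBS received 23 nL compound or DMSO vehicle; blue-channel (405/460 nm) intensity scored against triamterene as reference fluorophore.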
# [15] = qHTS assay to test for compound auto fluorescence at 535 nm (green) in HepG2 cell free culture (AID 720686)
# [16] = qHTS assay to test for compound auto fluorescence at 460 nm (blue) in HepG2 cells (AID 720687); also: potency is read from the fitted curve at half-maximal effect
# Method in brief: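 Blue-channel autofluorescence (Ex/Em 405/460 nm, triamterene-equivalent) was measured after 1 hr compound exposure at 37 C, 5% CO2. Cells were HepG2, plated overnight at 37 C in MEM plus 10% FBS.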
# [17] = target: Glucocorticoid receptor (Homo sapiens) (UniProt P04150); experiment: qHTS assay to identify small molecule agonists of the glucocorticoid receptor (GR) signaling pathway (AID 720691; active = well fitted activation curve with a large enough effect in the signal ratio in the repeat runs, not every such curve was filed as active; inconclusive = weak or mixed curves, or effect the other way; inactive = no such curve, though single readings can be large or run the other way; the % refers to the signal ratio; also: potency is read from the fitted curve at half-maximal effect)
# Chain of Glucocorticoid receptor (Homo sapiens) (P04150 whole entry, looked up): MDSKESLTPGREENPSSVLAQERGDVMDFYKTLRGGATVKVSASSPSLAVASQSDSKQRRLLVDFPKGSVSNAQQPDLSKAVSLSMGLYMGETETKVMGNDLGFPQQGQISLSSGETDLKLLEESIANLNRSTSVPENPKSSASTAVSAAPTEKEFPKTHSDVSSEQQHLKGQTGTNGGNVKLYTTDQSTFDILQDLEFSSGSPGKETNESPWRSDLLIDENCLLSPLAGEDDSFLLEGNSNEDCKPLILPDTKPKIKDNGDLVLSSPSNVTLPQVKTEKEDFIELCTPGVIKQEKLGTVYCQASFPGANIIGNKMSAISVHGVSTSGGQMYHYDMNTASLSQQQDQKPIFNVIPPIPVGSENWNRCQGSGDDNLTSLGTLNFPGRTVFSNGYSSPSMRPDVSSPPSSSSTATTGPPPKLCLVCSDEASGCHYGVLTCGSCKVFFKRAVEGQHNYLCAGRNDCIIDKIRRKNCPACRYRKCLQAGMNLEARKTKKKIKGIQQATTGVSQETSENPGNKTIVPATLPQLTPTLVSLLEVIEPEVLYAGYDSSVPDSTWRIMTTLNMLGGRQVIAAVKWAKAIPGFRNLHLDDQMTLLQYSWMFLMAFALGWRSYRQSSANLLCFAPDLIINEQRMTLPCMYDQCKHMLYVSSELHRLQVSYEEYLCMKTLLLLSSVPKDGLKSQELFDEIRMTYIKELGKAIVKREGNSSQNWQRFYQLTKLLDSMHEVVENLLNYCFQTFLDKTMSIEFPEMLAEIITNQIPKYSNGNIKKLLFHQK
# Method in brief: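 Cells: GR-bla HeLa, endogenous GR with stably integrated GRE-beta-lactamase reporter. Treatment 18 h, 37 C, compounds delivered in DMSO. Detection via LiveBLAzer B/G FRET substrate, 2 h RT, fluorescence intensity.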
# [18] = target: Glucocorticoid receptor (Homo sapiens) (UniProt P04150); experiment: qHTS assay to identify small molecule antagonists of the glucocorticoid receptor (GR) signaling pathway (AID 720692; active = well fitted inhibition curve with a large enough effect in the signal ratio in the repeat runs, not every such curve was filed as active; inconclusive = weak or mixed curves, or effect the other way; inactive = no such curve, though single readings can be large or run the other way; the % refers to the signal ratio)
# Method in brief: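 Quantitative HTS in antagonist format: HeLa cells expressing endogenous GR and a stably integrated GRE-bla reporter, stimulated with 5 nM dexamethasone (final) alongside test compounds for 18 h.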
# [19] = qHTS assay for small molecules that induce genotoxicity in human embryonic kidney cells expressing luciferase-tagged ATAD5 (AID 651632); also: nearly all actives have a fitted effect of over 15% in size
# Method in brief: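 Quantitative HTS in HEK293T expressing luciferase-tagged ATAD5, whose levels rise upon DNA damage. Exposure ran 16 hr at 37C and 5% CO2, with luminescence read 30 min after Amplite addition at room temperature.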
# [20] = qHTS assay to test for compound auto fluorescence at 590 nm (red) in HEK293 cells (AID 720679)
# Method in brief: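 Red channel, Ex/Em 540/590nm; signal expressed as equivalency to Rose Bengal sodium. HEK293, 2,000 cells/well, 10% dialyzed FBS; 23 nL compound pinned after 4-5 hr attachment; overnight 37C/5% CO2 before reading.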
# Tags tell the direction and shape of the fitted curve or compound fluorescence and quenching.
Compound,Potency [1],Potency [2],Potency [3],Potency [4],Potency [5],Potency [6],Potency [7],Potency [8],Potency [9],Potency [10],Potency [11],Potency [12],Potency [13],Potency [14],Potency [15],Potency [16],Potency [17],Potency [18],Potency [19],Potency [20]
O=C(O)c1ccccc1,inactive,inactive,inactive,inactive,inactive,inactive,inactive,inactive,inactive,inactive,inactive,inactive,inactive,inactive,inactive,inactive,–,–,–,–
CCCCOC(=O)c1ccc(O)cc1,inactive,inactive,inactive,inactive,23.7 µM (active) and 9.81 µM (active) and 19.3 µM (active),inactive,inactive,inactive,inactive,inactive,inactive,inactive,inactive,inactive,inactive,inactive,inactive,inactive,–,–
COc1ccc2c(c1)c(CC(=O)O)c(C)n2C(=O)c1ccc(Cl)cc1,inactive,inactive,inactive,inactive,–,inactive,inactive,–,inactive,inactive,inactive,inactive,inactive,inactive,inactive,inactive,inactive,–,inactive,–
COc1ccc(OC(F)(F)F)cc1CN[C@H]1CCCN[C@H]1c1ccccc1,inactive,inactive,inactive,inactive,–,inactive,inactive,–,inactive,inactive,inactive,inactive,inactive,inactive,inactive,inactive,inactive,–,inactive,inactive
NS(=O)(=O)c1cc2c(cc1Cl)NCNS2(=O)=O,inactive,inactive,inactive,inactive,inactive,inactive,inactive,inactive,inactive,inactive,inactive,inactive,inactive,inactive,inactive,inactive,inactive,inactive,–,–
Cc1ncc([N+](=O)[O-])n1C,inactive,inactive,inactive,inactive,inactive,inactive,inactive,inactive,inactive,inactive,inactive,inactive,inactive,inactive,inactive,inactive,inactive,inactive,inactive,–
CCOC(N)=O,inactive,inactive,inactive,inactive,inactive,inactive,inactive,–,inactive,inactive,inactive,inactive,inactive,inactive,inactive,inactive,–,–,inactive,–
CCOc1ccc(NC(C)=O)cc1,inactive,inactive,inactive,inactive,inactive,inactive,inactive,inactive,inactive,inactive,inactive,inactive,inactive,inactive,inactive,inactive,inactive,inactive,–,–
Cc1cc(=O)oc2cc(O)ccc12,61.1 µM (active) and 48.6 µM (active),inactive,inactive,inactive,inactive,inactive,inactive,–,inactive,10 µM (active) and 39.8 µM (active) and 35.5 µM (active),inactive,inactive,inactive,10 µM [fluorescent] (active) and 39.8 µM [fluorescent] (active),inactive,10 µM [fluorescent] (active) and 39.8 µM [fluorescent] (active),–,–,–,inactive
O=C(O)CC(O)C(=O)O (configuration not stated),inactive,inactive,inactive,inactive,inactive,inactive,inactive,inactive,inactive,inactive,inactive,inactive,inactive,inactive,inactive,inactive,–,–,–,–
Oc1ccccc1,inactive,inactive,inactive,inactive,inactive,inactive,inactive,inactive,inactive,inactive,inactive,inactive,inactive,inactive,inactive,inactive,–,–,–,–
NC(=O)n1c(O)c(C(=O)c2cccs2)c2cc(Cl)ccc21,5.96 µM (active),8.41 µM (active),–,inactive,11.9 µM (active),inactive,inactive,–,inactive,inactive,inactive,inactive,inactive,inactive,inactive,inactive,inactive,–,inactive,–
O=c1[nH]cc(F)c(=O)[nH]1,4.22 µM (active) and 3.57 µM (active) and 1.57 µM (active),1.06 µM (active) and 991 nM (active),inactive,inactive,inactive,inactive,inactive,inactive,inactive,inactive,inactive,inactive,inactive,inactive,inactive,inactive,inactive,inactive,–,–
CC(=O)C(=O)O,inactive,inactive,inactive,inactive,inactive,inactive,inactive,inactive,inactive,inactive,inactive,inactive,inactive,inactive,inactive,inactive,–,–,–,inactive
NC(=O)c1cccnc1,inactive,inactive,inactive,inactive,inactive,inactive,inactive,–,inactive,inactive,inactive,inactive,inactive,inactive,inactive,inactive,inactive,inactive,inactive,inactive
CCc1nc(N)nc(N)c1-c1ccc(Cl)cc1,8.41 µM (active),10.6 µM (active) and 12.4 µM (active),inactive,inactive,inactive,inactive,inactive,inactive,inactive,inactive,inactive,inactive,inactive,inactive,inactive,inactive,inactive,inactive,inactive,inactive
CC12CCC(CC1)C(C)(C)O2,inactive,inactive,inactive,inactive,inactive,inactive,inactive,inactive,inactive,inactive,inactive,inactive,inactive,inactive,inactive,inactive,inactive,inactive,inactive,–
CN(C)CCOC(C)(c1ccccc1)c1ccccn1 (configuration not stated),inactive,inactive,inactive,inactive,–,inactive,inactive,–,inactive,inactive,inactive,inactive,inactive,inactive,inactive,inactive,–,–,inactive,inactive
CCCCCCCC(=O)OCC(COC(=O)CCCCCCC)OC(=O)CCCCCCC,inactive,inactive,inactive,inactive,inactive,inactive,inactive,inactive,inactive,inactive,inactive,inactive,inactive,inactive,inactive,inactive,inactive,inactive,inactive,–
NC(CO)(CO)CO,inactive,inactive,inactive,inactive,inactive,inactive,inactive,inactive,inactive,inactive,inactive,inactive,inactive,inactive,inactive,inactive,inactive,inactive,inactive,–
NS(=O)(=O)O,inactive,inactive,inactive,inactive,inactive,inactive,inactive,inactive,inactive,inactive,inactive,inactive,inactive,inactive,inactive,inactive,inactive,inactive,–,–
CCCCNC(=O)NS(=O)(=O)c1ccc(C)cc1,inactive,inactive,inactive,inactive,inactive,inactive,inactive,–,inactive,inactive,inactive,inactive,inactive,inactive,inactive,inactive,inactive,inactive,inactive,inactive
CCCCC1(COC(=O)CCC(=O)O)C(=O)N(c2ccccc2)N(c2ccccc2)C1=O,inactive,inactive,inactive,inactive,inactive,inactive,inactive,inactive,inactive,inactive,inactive,inactive,inactive,inactive,inactive,inactive,–,–,inactive,–
Cc1c(C(=O)O)c(O)cc2c1C(=O)c1c(O)c([C@@H]3O[C@H](CO)[C@@H](O)[C@H](O)[C@H]3O)c(O)c(O)c1C2=O,inactive,inactive,11.9 µM (active) and 37.6 µM (active) and 54.5 µM (active),inactive,inactive,inactive,inactive,inactive,inactive,inactive,inactive,inactive,inactive,inactive,inactive,inactive,inactive,inactive,–,inactive
CC1(C)S[C@@H]2[C@H](NC(=O)[C@H](N)c3ccccc3)C(=O)N2[C@H]1C(=O)O,inactive,inactive,inactive,–,–,inactive,inactive,inactive,inactive,inactive,inactive,inactive,inactive,inactive,inactive,inactive,–,–,inactive,inactive
CC1(C)O[C@@H]2C[C@H]3[C@@H]4CCC5=CC(=O)C=C[C@]5(C)[C@@]4(F)[C@@H](O)C[C@]3(C)[C@]2(C(=O)CO)O1,inactive,inactive,inactive,inactive,inactive,inactive,inactive,inactive,inactive,inactive,inactive,inactive,inactive,inactive,inactive,inactive,3 nM [inconclusive] (active) and 349 nM [inconclusive] (active) and 1.4 nM (active),–,inactive,inactive
CCCc1cc(=O)[nH]c(=S)[nH]1,inactive,inactive,inactive,inactive,inactive,inactive,inactive,inactive,inactive,inactive,inactive,inactive,inactive,inactive,inactive,inactive,–,–,–,–
COc1ccc(C(Cl)=C(c2ccc(OC)cc2)c2ccc(OC)cc2)cc1,inactive,inactive,inactive,inactive,13.6 µM (active) and 21.7 µM (active),inactive,inactive,inactive,inactive,inactive,inactive,inactive,inactive,inactive,inactive,inactive,inactive,–,inactive,inactive
